Reference: PubChem BioAssay AID1159580 (chemical genetic matrix, 2015)
Values joined by “and” are separate entries in the source; they are usually repeats but may differ in a detail not shown here. Equal values may be shown once. About 2,000 (36%) of roughly 5,500 compounds were called active. Another 18% or so got no clear call; they are omitted. No stated cut-off is given here; in the data, active means normalized growth mostly below about 0.91 (no sharp cut-off); inconclusive means no clear call, values can overlap the other calls; inactive means mostly above about 0.92. The list shows a part of the results. Where a SMILES comes first, the peptide text is derived from it. Bridges are numbered along the chain shown (N, C = ends). [ ]: non-standard residue; d: D form. The star is where a group is joined. ξ: configuration not given here. ξDab(CH2SO3H) = NC(CCNCS(=O)(=O)O)C(=O)O; Heptanoyl(6-Me) = CC(C)CCCCC(=O)*; Dab = NCC[CH](N)C(=O)O

Test: chemical genetic growth profiling, strain panel (AID 1159580);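 further: tested at 20 µM; growth read once vehicle control cultures reached saturation at 30 °C; 1 = growth at the plate median or of vehicle wells; lower values mean less growth of the strain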
Settings: S. cerevisiae deletion strains, growth OD

Measured: normalized growth

CCC(C)C1NC(=O)C(CCNCS(=O)(=O)O)NC(=O)C(NC(=O)C(CCNCS(=O)(=O)O)NC(=O)C(NC(=O)C(CCNCS(=O)(=O)O)NC(=O)CCCCC(C)C)C(C)O)CCNC(=O)C(C(C)O)NC(=O)C(CCNCS(=O)(=O)O)NC(=O)C(CCNCS(=O)(=O)O)NC(=O)C(C(C)CC)NC1=O (stereo unspecified) ({Heptanoyl(6-Me)}-[ξDab(CH2SO3H)]T[ξDab(CH2SO3H)][Dab][ξDab(CH2SO3H)]II[ξDab(CH2SO3H)][ξDab(CH2SO3H)]T; lactam 4-C; configuration not given here)
inactive: locus YAL013W, strain DEP1, hits give low values 1 | locus YAL021C, strain ccr4, hits give low values 0.93 | locus YAL026C, strain drs2, hits give low values 0.989 | locus YAL030W, strain snc1, hits give low values 0.99 | locus YBL061C, strain skt5, hits give low values 0.981 | locus YBR009C, strain hhf1, hits give low values 0.971 | locus YBR021W, strain FUR4, hits give low values 1.02 | locus YBR023C, strain chs3, hits give low values 0.985 | locus YBR171W, strain sec66, hits give low values 0.995 | locus YBR229C, strain ROT2, hits give low values 0.987 | locus YBR231C, strain swc5, hits give low values 1 | locus YBR279W, strain paf1, hits give low values 1 | locus YCL011C, strain gbp2, hits give low values 0.996 | locus YCL016C, strain dcc1, hits give low values 0.994 | locus YCL029C, strain bik1, hits give low values 0.955 | locus YCL061C, strain MRC1, hits give low values 0.996 | locus YCL069W, strain vba3, hits give low values 0.978 | locus YCR088W, strain abp1, hits give low values 0.976 | locus YDL005C, strain med2, hits give low values 1.01 | locus YDL035C, strain GPR1, hits give low values 0.989 | locus YDL040C, strain nat1, hits give low values 0.972 | locus YDL074C, strain BRE1, hits give low values 1 | locus YDL101C, strain DUN1, hits give low values 0.992 | locus YDL134C, strain PPH21, hits give low values 0.993 | locus YDL185W, strain tfp1, hits give low values 0.935 | locus YDL192W, strain arf1, hits give low values 0.965 | locus YDR001C, strain nth1, hits give low values 0.992 | locus YDR069C, strain doa4, hits give low values 0.961 | locus YDR101C, strain arx1, hits give low values 0.983 | locus YDR137W, strain rgp1, hits give low values 1.03 | locus YDR150W, strain NUM1, hits give low values 0.97 | locus YDR159W, strain sac3, hits give low values 0.95 | locus YDR162C, strain NBP2, hits give low values 0.98 | locus YDR195W, strain ref2 0.946 | locus YDR297W, strain sur2, hits give low values 0.998 | locus YDR318W, strain mcm21, hits give low values 0.956 | locus YDR334W, strain swr1, hits give low values 0.959 | locus YDR335W, strain msn5, hits give low values 0.984 | locus YDR388W, hits give low values 0.972 | locus YDR392W, strain spt3, hits give low values 1.02 | locus YDR502C, strain sam2, hits give low values 0.976 | locus YEL003W, strain gim4, hits give low values 0.996 | locus YEL037C, strain rad23, hits give low values 0.969 | locus YEL061C, strain CIN8 (second series), hits give low values 0.978 | locus YEL061C, strain CIN8, hits give low values 0.982 | locus YER015W, strain faa2, hits give low values 0.996 | locus YER016W, strain bim1, hits give low values 0.997 | locus YER110C, hits give low values 0.98 | locus YER111C, strain swi4, hits give low values 1 | locus YER155C, strain BEM2 (second series), hits give low values 1.01 | locus YER155C, strain BEM2, hits give low values 0.984 | locus YER167W, strain BCK2, hits give low values 0.964 | locus YFR010W, strain ubp6, hits give low values 0.979 | locus YGL078C, strain dbp3, hits give low values 0.968 | locus YGL086W, strain mad1, hits give low values 0.972 | locus YGL167C, strain pmr1, hits give low values 0.967 | locus YGL173C, strain kem1, hits give low values 0.984 | locus YGL227W, strain vid30, hits give low values 0.988 | locus YGL240W, strain doc1, hits give low values 1 | locus YGL248W, strain PDE1, hits give low values 0.988 | locus YGL253W, strain hxk2, hits give low values 0.993 | locus YGR078C, strain PAC10, hits give low values 0.999 | locus YGR135W, strain pre9, hits give low values 0.988 | locus YGR229C, strain SMI1, hits give low values 1.01 | locus YGR252W, strain gcn5, hits give low values 1.1 | locus YHR013C, strain ard1, hits give low values 0.978 | locus YHR027C, strain rpn1, hits give low values 1 | locus YHR030C, strain SLT2, hits give low values 0.98 and 1.01 | locus YHR079C, strain IRE1 (second series), hits give low values 0.966 | locus YHR079C, strain IRE1, hits give low values 0.971 | locus YHR094C, strain hxt1, hits give low values 0.952 | locus YHR129C, strain ARP1, hits give low values 0.98 | locus YHR142W, strain chs7, hits give low values 0.982 | locus YHR200W, strain rpn10, hits give low values 0.951 | locus YIL066C, strain RNR3, hits give low values 0.977 | locus YIL073C, strain SPO22, hits give low values 0.975 | locus YIL125W, strain kgd1, hits give low values 0.969 | locus YIR030C, strain dcg1, hits give low values 0.967 | locus YJL092W, strain hpr5, hits give low values 0.987 | locus YJL095W, strain BCK1 (second series), hits give low values 0.987 | locus YJL095W, strain BCK1, hits give low values 0.974 and 0.981 | locus YJL115W, strain asf1, hits give low values 0.975 | locus YJL129C, strain trk1, hits give low values 1.08 | locus YJL134W, strain LCB3, hits give low values 0.976 | locus YJL154C, strain vps35, hits give low values 0.98 | locus YJL164C, strain tpk1, hits give low values 0.994 | locus YJL166W, strain qcr8, hits give low values 0.986 | locus YJL168C, strain set2, hits give low values 0.966 | locus YJL187C, strain SWE1 (second series), hits give low values 0.978 | locus YJR043C, strain POL32, hits give low values 1 | locus YJR066W, strain TOR1, hits give low values 0.97
